From PubChem BioAssay
Most compounds without a hit are left out; they make up all but 18% or so of the library.
TDP1 block: TDP1 (human) enzyme inhibition; Q9NUW8; recombinant TDP1, AlphaScreen DNA substrate cleavage; Potency, µM (top dose mostly 130 µM), for inactives: at the top dose activity change, negative = inhibition, most hits filed as inhibitors; hit rate 0.28% among 350,000; further: potency means the concentration at half of the fitted maximal effect; on the % scale 0 is the no-effect control and ±100 the full control effect; nearly all actives have a fitted effect of over 40% in size
Target sequence (Q9NUW8 whole entry, looked up): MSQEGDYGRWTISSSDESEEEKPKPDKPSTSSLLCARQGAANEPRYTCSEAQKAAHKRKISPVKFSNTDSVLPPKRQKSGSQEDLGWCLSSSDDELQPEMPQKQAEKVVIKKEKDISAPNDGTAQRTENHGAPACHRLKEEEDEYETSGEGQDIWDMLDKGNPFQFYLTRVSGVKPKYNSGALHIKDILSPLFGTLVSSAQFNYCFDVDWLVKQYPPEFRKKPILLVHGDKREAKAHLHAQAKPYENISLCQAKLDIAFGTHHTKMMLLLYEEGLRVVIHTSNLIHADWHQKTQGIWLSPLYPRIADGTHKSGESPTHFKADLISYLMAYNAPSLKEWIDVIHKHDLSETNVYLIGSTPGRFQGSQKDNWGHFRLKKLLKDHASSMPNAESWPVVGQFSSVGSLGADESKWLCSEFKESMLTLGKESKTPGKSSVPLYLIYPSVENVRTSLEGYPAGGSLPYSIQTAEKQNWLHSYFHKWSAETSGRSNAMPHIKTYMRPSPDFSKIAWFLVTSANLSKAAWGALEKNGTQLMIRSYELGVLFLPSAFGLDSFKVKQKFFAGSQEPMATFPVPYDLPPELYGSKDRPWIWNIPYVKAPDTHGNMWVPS
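E. coli-derived human Tdp1, 1 nM final. Cpd preinc 15 min RT; substrate 15 nM final, 5 min RT; AS bead mix 10 ug/ml final, 10 min RT. Signal loss = tyrosine-FITC cleavage. No-enzyme wells = max signal.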
HepG2 tox: kills HepG2 cells in TGF-b inhibitor counter-screen; HepG2 CAGA-GFP viability, ATP luminescence, 18 h; Potency, µM (doses to about 46.1 µM), for inactives: at the highest dose activity change, negative = cytotoxicity, most hits filed as cytotoxic; hit rate 0.76% among 410,000; AID 588856; further: potency means the concentration at half of the fitted maximal effect
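CellTiter-Glo luminescence gave cytotoxicity after 18 hours at 37 degrees C. The cells were HepG2 CAGA-GFP in 1% FBS DMEM, stimulated with 500 pg/mL TGF-beta after compound addition. %Activity was normalised to no-cell wells (complete cell-killing) and DMSO (no toxicity), and curves were fitted and classified.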
DT40 TDP1 CPT: DT40-hTDP1 cell growth loss with CPT; chicken DT40 Tdp1-/-;hTDP1 cells + 20 nM CPT, ATP luminescence, 48 h; Potency, µM (doses to about 46.2 µM), for inactives: at the highest dose activity change, negative = growth inhibition, actives largely listed as inhibitors; hit rate 12% among 420,000; AID 686979; further: potency means the concentration at half of the fitted maximal effect; on the % scale 0 is the no-effect control and ±100 the full control effect; nearly all actives have a fitted effect of over 55% in size
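Cell growth measured by CellTiter-Glo luminescence after a minimum 48 h, 37 C compound exposure with 20 nM CPT in Tdp1-knockout DT40 cells stably expressing hTDP1, seeded 400/well; qHTS titration format.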
TDP1 cell noCPT: qHTS for Inhibitors of human tyrosyl-DNA phosphodiesterase 1 (TDP1): qHTS in cells in absence of CPT | AID 686978, 2013 | DT40 Tdp1-/- hTDP1 cells, no CPT, ATP luminescence, 48 h | hit rate 15% among 420,000 | Potency, µM (doses to about 46.2 µM), for the others: at the top dose activity change, negative = growth inhibition, usual class: inhibitors; further: potency means the concentration at half of the fitted maximal effect; on the % scale 0 is the no-effect control and ±100 the full control effect; nearly all actives have a fitted effect of over 55% in size
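Growth kinetics read by CellTiter-Glo luminescence after ≥48 hr at 37 °C. Cells: DT40 Tdp1-/- stably carrying human TDP1, 400 per well, compound exposure in the absence of CPT (DMSO vehicle).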
TGFb inhibitor: inhibitors of TGF-b signaling | Potency, µM (series often up to 46.1 µM), for inactives: at the top dose activity, negative = inhibition, hits mostly inhibitors | HepG2 CAGA-GFP TGF-b/SMAD3 reporter, GFP fluorescence, 18 h; TGF-beta stimulated, 500 pg/mL final | hit rate 1.2% among 410,000 | AID 588855; further: potency means the concentration at half of the fitted maximal effect; on the % scale 0 is the no-effect control and ±100 the full control effect; nearly all actives have a fitted effect of over 65% in size
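Inhibition of TGF-beta-driven CAGA-GFP reporter expression in HEPG2 cells is measured by cellular GFP fluorescence after 18 h stimulation with 500 pg/mL recombinant TGF-beta in 1% FBS medium at 37 degrees C.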
IL1B secr inh: blocks inflammasome-driven IL-1 beta release. hit rate 4.7% among 360,000. THP-1 LPS/ATP IL-1B secretion, AlphaLISA, 16 h; stronger effect = lower value. activity change, % at 57.5 µM; in the data active means activity change below about -50%; inconclusive means mostly about -30% to -49%; further: on the % scale 0 is the no-effect control and ±100 the full control effect
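THP-1 cells pretreated 1 hr with compounds (up to 57.5 uM final), then stimulated with LPS (250 ng/mL final) plus ATP (1.25 mM final); secreted IL-1B measured by AlphaLISA after 16 hr, decreased signal indicating inhibition.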
* marks the source's active call; other numbers are inactive results; ? = inconclusive; nt = no result given; ! = a repeat was not active; [ ] = another dose, or the depositor's remark. Unless noted, the call rests on the fitted dose curve; in most records, active means well fitted curve in the direction sought with a large enough effect; inconclusive means small, poorly fitted or top-dose-only effect, or another doubt; inactive means no such curve, though single readings can be large; an effect the other way counts as inactive or inconclusive.

SMILES | TDP1 block | HepG2 tox | DT40 TDP1 CPT | TDP1 cell noCPT | TGFb inhibitor | IL1B secr inh
CCOc1ccc(Nc2nn(-c3ccc(OC(F)(F)F)cc3)nc2C(C)=O)cc1 | 7% | -21% | -12% | -8% | 0% | nt
O=C(NC(c1ccc(Cl)cc1)c1c(O)ccc2ccccc12)c1ccccc1 (configuration not stated) | 5% | 18µM* | ? | ? | 11µM* | ?
COc1ccc(-c2csc(NC(=S)NC(=O)/C=C/c3ccccc3)n2)cc1Br | 6% | 4% | ? | 23µM* | 23% | 3
COc1ccc2c(C)c(CC(=O)NCCc3ccc(Cl)cc3)c(=O)oc2c1C | 7% | 4% | -1% | -1% | -2% | nt
CCCCNC(=O)c1nc(C2CCN(S(=O)(=O)c3c(F)cccc3F)CC2)oc1-c1ccccc1 | nt | -27% | 9.2µM* | 18µM* | ? | 23
CC(C)Cc1nn2c(=O)cc(COC(=O)c3cccc(NC(=O)c4ccccc4)c3)nc2s1 | 4% | 7% | -3% | -4% | 2% | nt
C/C=C1\COC(C(=O)NCc2ccccc2)(C(F)(F)F)C=C1C=C(C)C (configuration not stated) | -2% | -15% | ? | ? | 11µM*! | 2
CSCCC=O | 17% | nt | nt | nt | nt | nt
O=C(CCCn1c(=O)c2cccn2c2cccnc21)NCc1ccccc1Br | 0% | -12% | -23% | -22% | -30% | nt
COc1ccc(-c2csc(C(NC(C)=O)c3ccc(F)c(F)c3)n2)cn1 (configuration not stated) | nt | 0% | 23µM* | ? | 4% | -12
Cc1ccc(C)c(N2CCN(C(C(=O)NC3CCCC3)C(C)C)CC2)c1 (configuration not stated) | nt | nt | 18µM* | 21µM* | nt | -15
O=C(C1CCCC1)N1CCC(CC2CC(c3ccc(Cl)cc3)=NO2)(C(=O)NCC2CCCCC2)CC1 (configuration not stated) | nt | -2% | -23% | -21% | ? | -29
Nc1ncnc2c1ncn2[C@@H]1O[C@H](CNCc2ccc(OCC(=O)Nc3ccccn3)cc2)[C@@H](O)[C@H]1O | 0% | -24% | ? | -22% | -21% | 9
COc1ccc(Cl)cc1NC(=O)c1c(NCc2ccc(C)o2)sc2c1CCCCC2 | -1% | -18% | 9.2µM* | 15µM* | -22% | nt
COc1ccc(C(=O)NCC(=O)N2CCC(Cc3ccccc3)CC2)cc1OC | 4% | 5% | ? | ? | 14% | -11
CN(C)S(=O)(=O)c1cccc(NC(=O)c2cccc(N3C(=O)CCC3=O)c2)c1 | 7% | -5% | 0% | -8% | 1% | 11
OCCN1CCN(c2ncnc3c2cnn3-c2cccc(Cl)c2)CC1 | 5% | -22% | ? | ? | 22% | nt
COc1cc(NC(=O)CN2C(=O)C(c3ccc(C)cc3)=NC23CCCCC3)cc(OC)c1 | 0% | -27% | ? | ? | nt | nt
COc1cccc(-c2cc(NC=O)c3ncc(-c4ccc(F)c(Cl)c4)n3c2)c1 | nt | -31% | ? | ? | ? | ?
CC1C(=O)N(Cc2cn(CCC3OCCO3)nn2)CCS(=O)(=O)N1Cc1ccc(-c2ccc(Cl)c(Cl)c2)cc1 (configuration not stated) | nt | -58% | 15µM* | 6.5µM* | ? | -19
CCN(CC)CCCC(C)n1c(-c2ccccc2)nc2c(NC3CCCCC3)nc(C)nc21 (configuration not stated) | 6% | nt | nt | nt | nt | nt
CCN(CC)CCn1c2c(c(SCC(=O)Nc3nc(C)cs3)nc1=O)CCC2 | -6%[0.505 µM] | -1% | 6% | 7% | -24% | -69*
COC(=O)C(N)Cc1ccc(Cl)cc1 (configuration not stated) | -7%[56.1 µM] | 12% | -1% | 5% | -13% | 12
Cc1cc(C)c2cc(C#N)c(NCCCNC(=O)CCC(=O)O)nc2c1 | 3% | -1% | 0% | -27% | -13% | -14
Clc1ccc(CN2CCCCCC2)cc1 | nt | -2% | 0% | -3% | -11% | -1
SMILES | TDP1 block | HepG2 tox | DT40 TDP1 CPT | TDP1 cell noCPT | TGFb inhibitor | IL1B secr inh
O=C(OCc1ccccc1)N1CCC2CC1c1cc(-c3ccccc3)ccc12 (configuration not stated) | nt | -21% | ? | 23µM* | 4% | 2
CCOC(=O)c1c(NC(=S)Nc2ccccc2)sc2c1CC(C)(C)SC2 | 1% | 11% | 16µM* | ? | -19% | 0
O=C(Cn1cc(SCc2c(F)cccc2Cl)c2ccccc21)N1CCCCCC1 | -3% | -33% | 23µM* | ? | 0% | nt
CCOC(=O)C1(Cc2cccc(Cl)c2)CCCN(C(=O)c2cc(C(C)C)nn2C)C1 (configuration not stated) | -4% | -23% | 15µM* | ? | -15% | ?
COc1ccc(Nc2oc(/C=C/c3ccc(OC)c(OC)c3)nc2C#N)cc1 | 2% | -26% | 19% | -3% | -5% | nt
O=C(NC1CC2CCCC(C1)N2Cc1ccco1)NC12CC3CC(CC(C3)C1)C2 (configuration not stated) | 4% | 1% | 21µM* | 18µM* | 3% | -4
Cc1cc(Br)ccc1OCCCCNC(C)(C)C | -3% | -63% | ? | 21µM* | 1% | ?
CCOC(=O)C1(Cc2ccc(Cl)cc2)CCN(Cc2cn(CC)nc2C)CC1 | 8% | -17% | 16µM* | ? | -13% | ?
CCN(CC)CCNC(=O)c1cc(S(=O)(=O)N2CCc3ccccc32)cn1C | nt | -18% | ? | -2% | -21% | 2
